LDHA block: blocks human lactate dehydrogenase A. P00338. purified LDHA, NADH/diaphorase-resazurin fluorescence; active compounds read low. activity change, % (values are at about 110 or 230 µM). 480,000 compounds, 0.15% hits. AID 1347041; in the data active means activity change below about -30%; inconclusive means mostly about -25% to -30%
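Remaining NADH was detected by diaphorase (0.133 mg/mL) converting 37 µM resazurin to fluorescent resorufin, read at 0 and 20 minutes. The preceding 5-minute room-temperature reaction used 2 nM LDHA, 0.2 mM sodium pyruvate and 0.06 mM NADH at pH 7.4.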
TDP1 cell CPT: growth inhibition of DT40 Tdp1-/-;hTDP1 cells with camptothecin (screen for TDP1 inhibitors); 420,000 compounds, 12% hits; AID 686979; Potency, µM (series often up to 46.2 µM), most hits filed as inhibitors; chicken DT40 Tdp1-/-;hTDP1 cells + 20 nM CPT, ATP luminescence, 48 h; further: nearly all actives have a fitted effect of over 55% in size
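Chicken DT40 Tdp1-/- cells stably complemented with human TDP1 were seeded at 400 cells/well in medium containing 20 nM camptothecin, exposed to pin-transferred compounds, and grown at 37 °C for at least 48 hr. Viability was read as ATP luminescence.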
IL1B secr inh: inhibitors of inflammasome signaling (IL-1 beta secretion). activity change, % at 57.5 µM. 360,000 compounds, 4.7% hits. AID 743279. THP-1 LPS/ATP IL-1B secretion, AlphaLISA, 16 h; active compounds read low; in the data active means activity change below about -50%; inconclusive means mostly about -30% to -49%
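Secreted IL-1B measured by AlphaLISA bead assay after 16 h compound exposure of THP-1 cells; compounds (final up to 57.5 uM) added 1 h before LPS (250 ng/mL) and ATP (1.25 mM) stimulation; lower signal means less secretion.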
DT40 TDP1 no CPT: qHTS for Inhibitors of human tyrosyl-DNA phosphodiesterase 1 (TDP1): qHTS in cells in absence of CPT | DT40 Tdp1-/- hTDP1 cells, no CPT, ATP luminescence, 48 h | Potency, µM (top dose mostly 46.2 µM), usual class: inhibitors | 420,000 compounds, 15% hits; further: nearly all actives have a fitted effect of over 55% in size
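DT40 Tdp1-/-;hTDP1 cells, no CPT (DMSO vehicle only), 400 cells/well; compounds pin-transferred; ≥48 hr, 37 °C; CellTiter-Glo 30 min RT dark, luminescence read.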
RORg inh: blocks mouse ROR gamma transcriptional activity. Drosophila S2 Gal4-RORgamma UAS-luciferase reporter, 20 h. Potency, µM (highest dose often 53.6 µM), hits mostly inhibitors. 310,000 compounds, 5.4% hits; further: nearly all actives have a fitted effect of over 60% in size
Target sequence (P51450 whole entry, looked up, the tested form may be a part): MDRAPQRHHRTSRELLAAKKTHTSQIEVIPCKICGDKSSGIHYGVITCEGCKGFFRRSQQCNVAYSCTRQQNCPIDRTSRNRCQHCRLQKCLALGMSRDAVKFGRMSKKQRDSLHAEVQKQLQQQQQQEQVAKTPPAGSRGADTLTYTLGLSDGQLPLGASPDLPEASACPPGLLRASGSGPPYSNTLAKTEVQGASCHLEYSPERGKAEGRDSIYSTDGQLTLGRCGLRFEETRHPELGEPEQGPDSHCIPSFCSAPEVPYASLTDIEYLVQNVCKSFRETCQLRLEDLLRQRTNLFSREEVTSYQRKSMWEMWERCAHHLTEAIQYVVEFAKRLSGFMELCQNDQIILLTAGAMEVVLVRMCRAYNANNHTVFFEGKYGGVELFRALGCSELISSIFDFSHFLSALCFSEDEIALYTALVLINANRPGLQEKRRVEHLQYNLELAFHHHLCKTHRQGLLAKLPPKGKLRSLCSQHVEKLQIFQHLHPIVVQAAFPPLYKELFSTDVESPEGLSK
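A Gal4/UAS one-hybrid system in insect cells: metallothionein-promoter Gal4–ROR gamma fusion plus Photinus luciferase reporter. Copper sulfate 700 uM final, 20 hr ambient incubation, luminescent detection after 10 min with reagent.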
VP16 counter: Gal4-VP16 reporter inhibition counter-screen; Drosophila S2 Gal4-VP16 UAS-luciferase, luminescence, 20 h; Potency, µM (highest dose often 53.6 µM), usual class: inhibitors; 310,000 compounds, 3.5% hits;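 further: Gal4-VP16 expression switched on by copper sulfate through the metallothionein promoter; nearly all actives have a fitted effect of over 50% in size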
Hits are given with their value. Most compounds without a hit are left out; they make up all but 18% or so of the library. Unless noted, the call rests on the fitted dose curve; in most records, active means well fitted curve in the direction sought with a large enough effect; inconclusive means small, poorly fitted or top-dose-only effect, or another doubt; inactive means no such curve, though single readings can be large; an effect the other way counts as inactive or inconclusive.

`COc1ccc(S(=O)(=O)N2CCCCC2)cc1NC(=O)c1c(F)cccc1Cl` gave LDHA block inactive, TDP1 cell CPT inconclusive, IL1B secr inh inactive and DT40 TDP1 no CPT 16µM.
For O=C(CCc1nc(-c2ccccc2F)no1)Nc1ccc(Oc2ccccc2)cc1 the results were LDHA block inactive, TDP1 cell CPT 23.1µM, IL1B secr inh inactive, DT40 TDP1 no CPT 10.3µM, RORg inh inconclusive and VP16 counter inactive.
`CCCc1cc(C(=O)NNC(=S)NCc2ccccc2)cs1` gave LDHA block inactive, TDP1 cell CPT inconclusive, IL1B secr inh inactive, DT40 TDP1 no CPT inconclusive, RORg inh 4.47µM and VP16 counter inconclusive.
For CC(Oc1ccc(F)cc1)C(=O)Nc1cc(S(=O)(=O)N2CCOCC2)ccc1N1CCCC1 (stereo unspecified) the results were LDHA block inactive, TDP1 cell CPT inactive, IL1B secr inh inactive, DT40 TDP1 no CPT inactive, RORg inh inactive and VP16 counter inactive.
Screening Cc1ccc(C(C)C)c(OC(=O)c2ccc(-c3ccccc3)cc2)c1 returned LDHA block inactive.
`CC1CCCN(S(=O)(=O)c2ccc3c(c2)C(C)(C)C(=O)N3CC(=O)NC2CCCCCC2)C1` (stereo unspecified) gave LDHA block inactive.
Screening CCCCCNC(=O)C(CCc1ccccc1)n1c(=O)c(-c2cc3ccccc3[nH]2)nc2ccccc21 (stereo unspecified) returned LDHA block inactive, TDP1 cell CPT inconclusive, IL1B secr inh inactive and DT40 TDP1 no CPT inconclusive.
Screening C=C(NC(=O)C(=C)NC(=O)c1csc(C2=NC3c4csc(n4)C4NC(=O)c5csc(n5)C(C(C)(O)C(C)O)NC(=O)C5CSC(=N5)/C(=C/C)NC(=O)C(C(C)O)NC(=O)c5csc(n5)C3(CC2)NC(=O)C(C)NC(=O)C(=C)NC(=O)C(=C)NC(=O)C(C(C)C)NC2C=Cc3c(C(C)O)cc(nc3C2O)C(=O)OC4C)n1)C(N)=O (stereo unspecified) returned LDHA block inactive, TDP1 cell CPT 1µM, IL1B secr inh -67 and DT40 TDP1 no CPT 0.92µM.
Cc1ccc(CNC(=O)C2CCN(C(=O)N3CC(C)Oc4ccc(Cl)cc43)CC2)cc1 (stereo unspecified) was read as LDHA block inactive, TDP1 cell CPT inconclusive and DT40 TDP1 no CPT 18µM.
`C=C(Cl)COc1ccc(C(=O)NC)cc1` gave LDHA block inactive.
`CCc1ccc(/C=C2\SC(=S)N(CCCC(=O)Nc3nccs3)C2=O)cc1` gave LDHA block inactive, TDP1 cell CPT inconclusive, IL1B secr inh inactive, DT40 TDP1 no CPT inactive, RORg inh 0.56µM and VP16 counter inactive.
`CCc1nc2ccccc2c(C(=O)OCC(=O)NC2(C#N)CCCC2)c1C` gave LDHA block inactive.
Cc1sc2ncnc(N/N=C/c3ccccc3O)c2c1C was read as LDHA block inactive, TDP1 cell CPT 3.66µM, IL1B secr inh inactive, DT40 TDP1 no CPT 3.26µM, RORg inh 7.94µM and VP16 counter 15.8µM.
Screening CC(C)NC(=O)/C(C#N)=C/c1ccc(C(=O)O)cc1 returned LDHA block inactive.
For COc1ccc(NC(=O)c2nc(-c3ccc(C)cc3)n3c2CCCCC3)cc1 the results were LDHA block inactive, TDP1 cell CPT inconclusive and DT40 TDP1 no CPT 16µM.
Screening CC1=CC(C)(C)Nc2ccc(OC(=O)CN3C(=O)CCC3=O)cc21 returned LDHA block inactive, TDP1 cell CPT 2.91µM, IL1B secr inh -100.6, DT40 TDP1 no CPT 2.82µM, RORg inh 5.62µM and VP16 counter 7.08µM.
For NC(=O)CCC(=O)N1CCCC(C(=O)c2ccc(C(F)(F)F)cc2)C1 (stereo unspecified) the results were LDHA block inactive, TDP1 cell CPT inactive, IL1B secr inh inactive, DT40 TDP1 no CPT inactive, RORg inh inactive and VP16 counter inactive.

Source: PubChem (National Center for Advancing Translational Sciences (NCATS))
